In PubChem BioAssay (NCATS):
Activity calls are given as the source filed them. Calls come from the whole dose curve; as a rule, active = well fitted curve in the direction sought with a large enough effect; inconclusive = small, poorly fitted or top-dose-only effect, or another doubt; inactive = no such curve, though single readings can be large or run the other way.

target: Methanococcus maripaludis chaperonin (MmCpn) (UniProt Q6LX38); assay: High-Throughput Screening for Modulators of Cytosolic Chaperonin Activity: MmCpn Primary Screen (AID 488978); conditions: Purified MmCpn ATPase activity, ADP HTRF detection, 10 min; series mostly up to 76.9 µM
Text: Chaperonins are key components of the cellular chaperone machinery. These large complexes consist of two stacked 7-9 membered rings, each containing a central cavity. Substrates are folded within the cavity in an ATP-dependent manner. TRiC is a complex of eight different, essential proteins. As each of the genes encoding the eight subunits is essential for cell viability and no protocol has been developed to overexpress this enzyme to high levels, several groups have turned to the archaeal homolog of TRiC from Methanococcus maripaludis (MmCpn) as a model system for the study of the type II chaperonin family.
MmCpn was kindly provided by the laboratory of Judith Frydman.
1. Dispense 1.5 ul enzyme of either TriC at 100 nM or MmCpn at 50 nM final concentration.
2. Transfer 23 nl of compound to plate, incubate 5 min at RT.
3. 1.5 ul ATP at 30 uM at final concentration dispensed into plate.
4. Incubate for 10 minutes at 37C (MmCPN), 30C (TriC).
5. 3 ul of the Cisbio ADP Transcreener HTRF detection reagent prepared according to protocol dispensed into plate.
6. Incubate for 5 minutes.
7. Read using EnVision plate reader at Excitation = 320nm and Emission = 590nm, 665nm

Chain of Methanococcus maripaludis chaperonin (MmCpn) (Q6LX38 1-543): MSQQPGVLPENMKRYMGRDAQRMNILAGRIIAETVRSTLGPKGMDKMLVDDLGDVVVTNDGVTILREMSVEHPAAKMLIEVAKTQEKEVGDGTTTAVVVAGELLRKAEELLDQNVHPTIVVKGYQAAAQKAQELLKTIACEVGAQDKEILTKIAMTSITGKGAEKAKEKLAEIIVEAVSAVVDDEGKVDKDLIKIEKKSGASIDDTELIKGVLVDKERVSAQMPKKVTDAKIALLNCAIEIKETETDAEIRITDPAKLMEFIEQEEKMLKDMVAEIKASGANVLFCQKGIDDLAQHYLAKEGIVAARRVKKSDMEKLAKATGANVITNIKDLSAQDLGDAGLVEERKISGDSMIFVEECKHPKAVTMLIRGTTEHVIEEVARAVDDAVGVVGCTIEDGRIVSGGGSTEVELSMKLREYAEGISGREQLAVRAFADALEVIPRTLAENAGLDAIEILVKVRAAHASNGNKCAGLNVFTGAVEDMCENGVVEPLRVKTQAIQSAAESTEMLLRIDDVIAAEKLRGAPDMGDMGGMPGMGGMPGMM

Structure (SMILES) | outcome
O=C(O)C1=CCCN(CCON=C(c2ccccc2)c2ccccc2)C1 | inactive
C=C1C[C@@]23CC[C@H]4[C@@](C)(CCC[C@@]4(C)C(=O)O)[C@@H]2CC[C@]1(O)C3 | inactive
c1ccc2c(c1)CC(N1CCN(c3cccc4c3OCCO4)CC1)C2 | inactive
N[C@@H](Cc1ccc(F)cc1)C(=O)O | inactive
Clc1nccc2c1ccc1ccccc12 | inactive
CCC(=O)N1CCN(C(=O)c2ccccc2)CC1 | inactive
Oc1ccc(/C=C/c2ccc(/C=C/c3ccc(O)cc3)c(Br)c2)cc1 | inactive
COC(=O)C(C)(N)Cc1ccc(O)cc1 (stereo not given) | inactive
NS(=O)(=O)c1cccc2c1c([N+](=O)[O-])cc1nc(O)c(O)nc12 | inactive
C=CC[C@H](N)C(=O)O | inactive
CC(N)=NCCCC[C@@H](N)C(=O)O | inactive
CC(C)NC[C@H](O)COc1cccc2ccccc12 | inactive
CC(C)(CO)Cc1cc(C(C)(C)C)c(O)c(C(C)(C)C)c1 | inactive
CCCn1c(=O)c2[nH]c(-c3ccc(S(=O)(=O)O)cc3)nc2n(CCC)c1=O | inactive
COC(=O)C(N)Cc1ccc(Cl)cc1 (stereo not given) | inactive
O=C(O)/C(=C/c1c(C(=O)O)[nH]c2cc(Cl)cc(Cl)c12)c1ccccc1 | inactive
Cc1nc2n(c(=O)c1CCN1CCC(c3noc4cc(F)ccc34)CC1)CCCC2O (stereo not given) | inactive
O=[N+]([O-])c1cccc2cn[nH]c12 | inactive
NC1(C(=O)O)CC1 | inactive
O=C(O)C1CN(CCCP(=O)(O)O)CCN1 (stereo not given) | inactive

Structure (SMILES) | outcome
NC[C@@H]1O[C@H](c2ccccc2)Cc2c1ccc(O)c2O | inactive
C=C1C(=O)O[C@@H]2[C@H]3O[C@]3(C)CCC=C(C)CC[C@@H]12 | inactive
CCCCCC[C@@H]([C@@H](C)O)n1cnc2c(N)ncnc21 | inactive
CN1CC(O)C(O)C(O)C1CO (stereo not given) | inactive
N[C@H]1CONC1=O | inactive
CC#CCOC(=O)c1c(C)nc2sc3c(c2c1N)CCC(O)C3 (stereo not given) | inactive
O=c1oc(Cl)c(Cl)c2ccccc12 | inactive
CC(=O)N[C@@H](Cc1c[nH]c2ccccc12)C(=O)OCc1cc(C(F)(F)F)cc(C(F)(F)F)c1 | inactive
COc1ccc(NC(=O)c2ccc(-c3ccc(-c4noc(C)n4)cc3C)cc2)cc1N1CCN(C)CC1 | inactive
CSC(=N)N | inactive
c1ccc2nc(C3=NCCN3)ccc2c1 | inactive
C[C@@H](NCCc1ccc(O)cc1)[C@@H](O)c1ccc(O)cc1 | inactive
c1ccc(C(NCc2cccnc2)(c2ccccc2)c2ccccc2)cc1 | inactive
CCCc1c(OCCCOc2ccc(OCC(=O)O)cc2)ccc(C(C)=O)c1O | inactive
N[C@@H](CCCC(=O)O)C(=O)O | inactive
N=C(N)SCCc1cnc[nH]1 | inactive
O=c1onc2cnc3ccccc3n12 | inactive
NCC(O)c1ccc(O)c(O)c1 (stereo not given) | inactive
c1ccc2c(c1)CCC[C@H]2Nc1nc2ccccc2[nH]1 | inactive
COc1ccccc1N1CCN(CCCCN2C(=O)c3ccccc3C2=O)CC1 | inactive
